# FLuc inh = Photinus pyralis luciferase inhibition; Potency, µM (top dose mostly 115 µM), most hits filed as inhibitors; hit rate 2.5% among 76,000; purified P. pyralis luciferase, luminescence, biochemical; P08659; also: % is scaled to controls: 0 for no effect and ±100 for the full control effect; nearly all actives have a fitted effect of over 65% in size
# Target sequence (P08659 whole entry, looked up): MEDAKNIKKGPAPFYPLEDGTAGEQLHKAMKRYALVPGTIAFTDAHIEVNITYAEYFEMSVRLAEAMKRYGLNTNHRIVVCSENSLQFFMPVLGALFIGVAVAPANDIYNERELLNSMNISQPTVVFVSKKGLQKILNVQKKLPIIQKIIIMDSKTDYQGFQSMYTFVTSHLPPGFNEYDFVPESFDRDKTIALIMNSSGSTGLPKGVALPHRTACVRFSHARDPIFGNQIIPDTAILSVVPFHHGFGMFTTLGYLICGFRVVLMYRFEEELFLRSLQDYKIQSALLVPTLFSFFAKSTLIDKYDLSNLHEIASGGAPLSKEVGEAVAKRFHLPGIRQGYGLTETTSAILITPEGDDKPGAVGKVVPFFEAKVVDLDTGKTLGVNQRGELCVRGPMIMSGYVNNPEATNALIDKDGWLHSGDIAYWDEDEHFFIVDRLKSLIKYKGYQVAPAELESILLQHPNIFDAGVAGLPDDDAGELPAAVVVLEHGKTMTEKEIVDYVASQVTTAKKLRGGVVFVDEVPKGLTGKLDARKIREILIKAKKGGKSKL
#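 Luminescence read by CCD imager after adding enzyme (10nM final) to wells holding compound, titrated in qHTS. Substrates 10uM each D-luciferin and ATP; buffer 50mM Tris acetate pH 7.5, 10mM Mg acetate, Tween-20, BSA.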
# NIH3T3 tox = kills NIH 3T3 cells | hit rate 4.3% among 94,000 | NIH 3T3 viability, CellTiter-Glo ATP luminescence, 48-72 h | Potency, µM (titrated, usually from 96.7 µM), inactives show at the top dose activity change, negative = cytotoxicity, most hits filed as inhibitors; also: % is scaled to controls: 0 for no effect and ±100 for the full control effect; nearly all actives have a fitted effect of over 55% in size
#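 ATP-dependent luminescence (CellTiter-Glo) served as the viability signal for NIH 3T3 cells treated with compound for 48 or 72 hr at 37 °C.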
# hNpr1 antagonist = human Npr1 receptor antagonism; P16066; HEK293 hNpr1 GloSensor cGMP, ANP-stimulated luminescence; Potency, µM (top dose mostly 46.3 µM), for the others: at the highest dose activity change, negative = inhibition, usual class: inhibitors; hit rate 1.6% among 76,000; calls by dose curve; also: % is scaled to controls: 0 for no effect and ±100 for the full control effect; nearly all actives have a fitted effect of over 60% in size
#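 Compound pre-incubated 30 min at room temperature on GloSensor-loaded HEK293 cells stably carrying hNpr1 and the pGS-40F cGMP biosensor. Stimulation uses hNppA at 0.1 nM final; luminescence is taken at baseline and 20 min post-agonist.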
# HEK293 tox = cytotoxic compounds in HEK 293 cells | Potency, µM (top dose mostly 115 µM), for inactives: at the top dose activity change, negative = cytotoxicity, hits mostly inhibitors | hit rate 6.6% among 94,000 | HEK 293 viability, ATP luminescence (CellTiter-Glo), 48-72 h | AID 1345083; also: % is scaled to controls: 0 for no effect and ±100 for the full control effect; nearly all actives have a fitted effect of over 60% in size
#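 Read-out: CellTiter-Glo ATP luminescence. Cells: HEK 293, 250 cells/well. Exposure: 48 or 72 hr, 37 degree Celsius.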
# Npr1 antag conf = confirmation of human Npr1 natriuretic peptide receptor antagonists. shares compounds with hNpr1 antagonist. HEK293 hNpr1 cGMP GloSensor luminescence, ANP-stimulated. Potency, µM (series often up to 57.6 µM), for the others: at the highest dose activity change, negative = inhibition, actives largely listed as inhibitors. hit rate 76% among 1,400. AID 1347044; calls by dose curve; also: nearly all actives have a fitted effect of over 70% in size
# Npr2 selectivity = antagonizes human Npr2, subtype selectivity check; shares compounds with hNpr1 antagonist; HEK293 hNpr2 GloSensor cGMP luminescence, CNP-stimulated; Potency, µM (series often up to 57.6 µM), for inactives: at the highest dose activity change, negative = inhibition, usual class: inhibitors; hit rate 67% among 1,400; calls by dose curve; also: nearly all actives have a fitted effect of over 70% in size
# FLuc inh counter = counter-screen for Npr1 antagonists: firefly luciferase inhibitors; shares compounds with hNpr1 antagonist; purified FLuc enzyme, luminescence, Km substrate; Potency, µM (top dose mostly 57.6 µM), without a hit: top-dose activity change, negative = inhibition, actives largely listed as inhibitors; hit rate 0.7% among 1,400; AID 1347047; also: 0% is about no effect
# GloSensor cGMP = control cell line activity, Npr1 antagonist counter-screen; shares compounds with hNpr1 antagonist; HEK293 GloSensor cGMP, SNP-stimulated, luminescence; Potency, µM (top dose mostly 57.6 µM), for inactives: top-dose activity change, negative = inhibition, usual class: inhibitors; hit rate 69% among 1,400; calls by dose curve; also: % is scaled to controls: 0 for no effect and ±100 for the full control effect; nearly all actives have a fitted effect of over 70% in size
# * marks the source's active call; other numbers are inactive results; i = inactive; u = inconclusive; x = not tested or not shown; [ ] = dose if it differs, or a comment. An excerpt weighted towards active compounds, which were near 11% of everything screened. Unless noted, calls follow the shape of the dose curve; as a rule, active = well fitted curve in the direction sought with a large enough effect; inconclusive = small, poorly fitted or top-dose-only effect, or another doubt; inactive = no such curve, though single readings can be large; an effect the other way counts as inactive or inconclusive. Potency is read from the fitted curve at half-maximal effect.
SMILES,FLuc inh,NIH3T3 tox,hNpr1 antagonist,HEK293 tox,Npr1 antag conf,Npr2 selectivity,FLuc inh counter,GloSensor cGMP
CN1C(=O)C2(CCN(C(=O)c3ccc(C(F)(F)F)cc3)C2)c2ccccc21 (stereo not drawn),i,-23.4%,27.3%,u,x,x,x,x
Cc1nn2c(c1-c1ccccc1Oc1ccccc1)N(C(=O)Cc1ccc3c(c1)OCO3)CCC2,i,u,7.94µM*,u,10.9µM*,5.44µM*,-4.2%,-23.9%
Cc1ccc([S+](=O)([O-])N2CCC[C@@H]2C(=O)N2CCC(N3CCOC3=O)CC2)cc1,x,-0.2%,x,i,x,x,x,x
Cc1cc(C)cc(NC(=O)c2cc3n(n2)CC(c2ccc(Cl)cc2)OC3)c1 (stereo not drawn),i,-39.1%,-7.0%,u,x,x,x,x
O=C1CC2(CCN(C(=O)C3CCCN(C(=O)C4CCCC4)C3)CC2)Oc2ccccc2N1 (stereo not drawn),x,-20.2%,x,-19.5%,x,x,x,x
O=C(c1cccc(Cl)c1)N1CCN(C(=O)c2nnn3c2COC(c2ccc(F)cc2)C3)CC1 (stereo not drawn),i,u,12.6µM*,u,24.3µM*,24.3µM*,0.4%,24.3µM*

# From PubChem BioAssay
